Compounds without any hit were thinned out: in the full panel of roughly 79,000, 15% have a hit. The source made the active and inactive calls. Cut-off read from the data, not from the text of the source: active = growth inhibition above about 70%; inactive = the rest.
Experiments:
[1] = NCI Yeast Anticancer Drug Screen. Data for the rad52 strain (AID 147);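 note: 0% = growth of vehicle-treated control cultures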; conditions: S. cerevisiae rad52 mutant growth inhibition, hits give high values
Summary of the method: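 DNA repair-defective yeast; compound exposure; growth scored against vehicle controls.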

[2] = NCI Yeast Anticancer Drug Screen. Data for the wt1 strain (AID 149);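 note: 0% = growth of vehicle-treated wt1 cultures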; conditions: S. cerevisiae wt1 strain (SPY 50644) growth inhibition, hits give high values
Summary of the method: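 Yeast wt1 strain exposed to compounds; growth inhibition measured relative to vehicle-treated controls.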

[3] = NCI Yeast Anticancer Drug Screen. Data for the rad50EPP+ strain (AID 151);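 note: 0% = growth of vehicle-treated control cultures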; conditions: S. cerevisiae rad50 mutant strain, hits give high values
Summary of the method: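 rad50EPP+ yeast treated with test compounds. Readout: growth vs vehicle control.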

[4] = NCI Yeast Anticancer Drug Screen. Data for the mgt1 strain (AID 153); conditions: S. cerevisiae mgt1 mutant growth inhibition, hits give high values
Summary of the method: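 Growth inhibition relative to vehicle controls was scored for the mgt1 yeast strain after compound exposure.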

[5] = NCI Yeast Anticancer Drug Screen. Data for the rad50 strain (AID 155);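 note: 0% = growth of vehicle-only cultures of the same strain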; conditions: S. cerevisiae rad50 strain growth inhibition, hits give high values
Summary of the method: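 Yeast carrying a defined DNA repair defect were exposed to test compounds, and growth was compared with vehicle-treated controls to give percent inhibition.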

[6] = NCI Yeast Anticancer Drug Screen. Data for the mec2-1 strain (AID 157); conditions: S. cerevisiae mec2-1 strain, hits give high values
Summary of the method: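 Growth inhibition is read against vehicle-treated controls after compound exposure of the mec2-1 yeast strain, which is defective in DNA damage repair or cell cycle control.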

[7] = NCI Yeast Anticancer Drug Screen. Data for the sgs1 mgt1 strain (AID 161);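 note: 0% = growth of cultures given vehicle only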; conditions: S. cerevisiae sgs1 mgt1 strain, hits give high values
Summary of the method: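 Percent growth inhibition was derived by comparing compound-exposed mutant yeast with vehicle-exposed cultures. The strain carries alterations in DNA damage repair.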

[8] = NCI Yeast Anticancer Drug Screen. Data for the CLN2oe strain (AID 163);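 note: 0% = growth of vehicle-only control cultures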; conditions: S. cerevisiae CLN2oe strain, hits give high values
Summary of the method: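 Compound-treated yeast; growth vs vehicle ctrl = % inhibition. Genetically altered strain (cell-cycle control).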

[9] = NCI Yeast Anticancer Drug Screen. Data for the cln2 rad14 strain (AID 165);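 note: 0% = growth equal to vehicle treated cultures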; conditions: S. cerevisiae cln2 rad14 strain, hits give high values
Summary of the method: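 Growth inhibition, relative to vehicle-treated controls, is the read-out. The test organism is a yeast strain with defined genetic alterations, cln2 rad14.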

[10] = NCI Yeast Anticancer Drug Screen. Data for the bub3 strain (AID 167); conditions: S. cerevisiae bub3 mutant strain, hits give high values
Summary of the method: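 Compounds were applied to a genetically altered yeast strain carrying a cell-cycle control defect. Growth inhibition was scored against vehicle-treated controls.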

[11] = NCI Yeast Anticancer Drug Screen. Data for the wt2 strain (AID 169);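 note: 0% = growth of vehicle-treated yeast cultures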; conditions: S. cerevisiae wt2 strain growth inhibition, hits give high values
Summary of the method: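 Compound exposure of yeast; growth compared with vehicle controls; inhibition reported.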

[12] = NCI Yeast Anticancer Drug Screen. Data for the mlh1 strain (AID 171);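 note: 0% = growth of vehicle-treated control cultures of the same strain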; conditions: S. cerevisiae mlh1 strain growth inhibition, hits give high values
Summary of the method: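 Compounds are applied to a genetically altered yeast strain, and its growth is compared with that of vehicle-treated cultures to give percent inhibition.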

[13] = NCI Yeast Anticancer Drug Screen. Data for the sgs1 strain (AID 173);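 note: 0% = growth of vehicle-only control cultures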; conditions: S. cerevisiae sgs1 mutant, hits give high values
Summary of the method: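 Compounds applied to genetically altered yeast; growth compared with vehicle-treated cultures to give % inhibition.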

[14] = NCI Yeast Anticancer Drug Screen. Data for the mlh1 rad18 strain (AID 175); conditions: S. cerevisiae mlh1 rad18 strain growth inhibition, hits give high values
Summary of the method: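 Cells of a genetically altered yeast strain, deficient in DNA damage repair, were treated with compound. Their growth was then compared with that of vehicle-treated cultures to give inhibition.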

[15] = NCI Yeast Anticancer Drug Screen. Data for the rad14 strain (AID 159);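 note: 0% = growth of vehicle-treated control cultures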; conditions: S. cerevisiae rad14 strain growth inhibition, hits give high values
Summary of the method: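 Yeast cells carrying a defined DNA-repair defect were exposed to compounds, and growth inhibition was calculated relative to vehicle-treated control cultures.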

[16] = NCI Yeast Anticancer Drug Screen. Data for the rad18 strain (AID 177); conditions: S. cerevisiae rad18 mutant growth inhibition, hits give high values
Summary of the method: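 Compounds are applied to a repair-deficient yeast strain, and growth is compared with that of vehicle-treated cultures to give percent inhibition.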

[17] = at 5.0 µM (retest, dose inferred, filed as 0.5)
[18] = at 50.0 µM (retest, dose inferred, filed as 5.0)

Measured: growth inhibition

CC(=O)OCC1OC2OC(=O)NC2C(OC(C)=O)C1OC(C)=O (stereo unspecified)
inactive: [1]; at 1.2 µM -3% | [1]; at 3.7 µM -1% | [1]; at 11.0 µM 0% | [1]; at 33.0 µM 1% | [1]; at 100.0 µM -3% | [2]; at 1.2 µM -3% | [2]; at 3.7 µM -3% | [2]; at 11.0 µM -2% | [2]; at 33.0 µM -2% | [2]; at 100.0 µM -1% | [3]; at 1.2 µM -4% | [3]; at 3.7 µM 0% | [3]; at 11.0 µM -1% | [3]; at 33.0 µM -5% | [3]; at 100.0 µM -8% | [4]; at 1.2 µM -1% | [4]; at 3.7 µM -1% | [4]; at 11.0 µM 1% | [4]; at 33.0 µM -4% | [4]; at 100.0 µM -35% | [5]; at 1.2 µM -5% | [5]; at 3.7 µM -1% | [5]; [17] 5% | [5]; at 11.0 µM 0% | [5]; at 33.0 µM -1% | [5]; [18] -1% | [5]; at 50.0 µM 5.15% | [5]; at 100.0 µM 0% | [6]; at 1.2 µM -2% | [6]; at 3.7 µM -2% | [6]; [17] -7% | [6]; at 11.0 µM -1% | [6]; at 33.0 µM -1% | [6]; [18] 3% | [6]; at 50.0 µM 10.9% | [6]; at 100.0 µM 0% | [7]; [17] 2% | [7]; [18] 15% | [7]; at 50.0 µM -17.1% | [8]; at 1.2 µM -3% | [8]; at 3.7 µM 2% | [8]; at 11.0 µM -1% | [8]; at 33.0 µM -4% | [8]; at 100.0 µM 0% | [9]; [17] -21% | [9]; [18] 44% | [9]; at 50.0 µM -15.3% | [10]; at 1.2 µM 13% | [10]; at 3.7 µM 2% | [10]; [17] 3% | [10]; at 11.0 µM -2% | [10]; at 33.0 µM 1% | [10]; [18] 3% | [10]; at 50.0 µM -9.2% | [10]; at 100.0 µM -4% | [11]; at 1.2 µM -3% | [11]; at 3.7 µM -3% | [11]; at 11.0 µM -3% | [11]; at 33.0 µM -4% | [11]; at 100.0 µM -1% | [12]; at 1.2 µM -2% | [12]; at 3.7 µM -3% | [12]; at 11.0 µM -2% | [12]; at 33.0 µM -1% | [12]; at 100.0 µM 0% | [13]; at 1.2 µM -3% | [13]; at 3.7 µM -3% | [13]; at 11.0 µM -2% | [13]; at 33.0 µM -1% | [13]; at 100.0 µM 0% | [14]; [17] -9% | [14]; [18] 5% | [14]; at 50.0 µM -7.3%

CC1=C(SCc2ccccc2)C(=O)c2ccccc2C1=O
active: [1]; at 33.0 µM 81% | [1]; at 100.0 µM 90% | [2]; at 100.0 µM 91% | [4]; at 100.0 µM 89% | [5]; [17] 99% | [5]; at 33.0 µM 81% | [5]; [18] 91% | [5]; at 100.0 µM 87% | [6]; [17] 98% | [6]; at 33.0 µM 74% | [6]; [18] 92% | [6]; at 100.0 µM 90% | [15]; at 33.0 µM 85% | [15]; at 100.0 µM 92% | [7]; at 50.0 µM 71.3% | [10]; at 33.0 µM 84% | [10]; at 50.0 µM 79% | [10]; at 100.0 µM 90% | [11]; at 33.0 µM 75% | [11]; at 100.0 µM 92% | [12]; at 100.0 µM 89% | [13]; at 33.0 µM 76% | [13]; at 100.0 µM 90% | [14]; [17] 99% | [14]; [18] 92% | [14]; at 50.0 µM 73.5% | [16]; at 33.0 µM 79% | [16]; at 100.0 µM 90%
inactive: [1]; at 1.2 µM -28% | [1]; at 3.7 µM -24% | [1]; at 11.0 µM 4% | [2]; at 1.2 µM -15% | [2]; at 3.7 µM -15% | [2]; at 11.0 µM -7% | [2]; at 33.0 µM 64% | [3]; at 1.2 µM -28% | [3]; at 3.7 µM -20% | [3]; at 11.0 µM -4% | [3]; at 33.0 µM 35% | [3]; at 100.0 µM 59% | [4]; at 1.2 µM -74% | [4]; at 3.7 µM -64% | [4]; at 11.0 µM -51% | [4]; at 33.0 µM 43% | [5]; at 1.2 µM -12% | [5]; at 3.7 µM -22% | [5]; at 11.0 µM 8% | [5]; at 50.0 µM 68.9% | [6]; at 1.2 µM -78% | [6]; at 3.7 µM -69% | [6]; at 11.0 µM -68% | [6]; at 50.0 µM 51.1% | [15]; at 1.2 µM -32% | [15]; at 3.7 µM -37% | [15]; at 11.0 µM -35% | [7]; [17] -23% | [7]; [18] 34% | [9]; [17] 44% | [9]; [18] 53% | [9]; at 50.0 µM 46.2% | [10]; at 1.2 µM -14% | [10]; at 3.7 µM -17% | [10]; [17] 20% | [10]; at 11.0 µM 26% | [10]; [18] 64% | [11]; at 1.2 µM -19% | [11]; at 3.7 µM -40% | [11]; at 11.0 µM -10% | [12]; at 1.2 µM -43% | [12]; at 3.7 µM -29% | [12]; at 11.0 µM -19% | [12]; at 33.0 µM 62% | [13]; at 1.2 µM -53% | [13]; at 3.7 µM -56% | [13]; at 11.0 µM -29% | [16]; at 1.2 µM -23% | [16]; at 3.7 µM -46% | [16]; at 11.0 µM -27%

— PubChem BioAssay (NCI)
